The sample as a whole holds a higher share of hits than the screen did.
ST2 IL33 inh – inhibitors of human ST2 (IL1RL1) binding to IL-33, primary screen, biochemical, AlphaLISA. Interleukin-1 receptor-like 1 (Homo sapiens), Q01638. 78,000 tested, 2.3% active. inhibition, % for hits at 17 µM. AlphaLISA ST2-Fc/biotin-IL-33 interaction, 1 h; in the data active = inhibition above about 30%
Target sequence (Q01638 whole entry, looked up): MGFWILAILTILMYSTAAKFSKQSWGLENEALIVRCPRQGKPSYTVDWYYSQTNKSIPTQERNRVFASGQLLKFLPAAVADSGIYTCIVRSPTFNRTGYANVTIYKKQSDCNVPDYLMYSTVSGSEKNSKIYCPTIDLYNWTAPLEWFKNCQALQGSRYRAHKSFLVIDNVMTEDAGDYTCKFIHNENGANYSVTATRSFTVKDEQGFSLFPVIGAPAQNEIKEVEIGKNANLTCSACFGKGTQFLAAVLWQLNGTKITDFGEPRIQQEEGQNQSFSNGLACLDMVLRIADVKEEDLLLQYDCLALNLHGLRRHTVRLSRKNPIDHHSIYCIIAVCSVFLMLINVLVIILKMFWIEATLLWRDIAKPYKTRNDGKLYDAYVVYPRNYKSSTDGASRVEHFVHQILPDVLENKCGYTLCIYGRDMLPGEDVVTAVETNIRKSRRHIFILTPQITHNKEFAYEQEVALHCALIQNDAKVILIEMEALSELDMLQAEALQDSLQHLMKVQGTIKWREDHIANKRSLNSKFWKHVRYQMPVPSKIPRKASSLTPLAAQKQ
Numbers stand for hits; – = inactive; ! = not active in a repeat.

SMILES | ST2 IL33 inh
O=C(c1ccccc1Br)N1N=C(c2ccc(Br)cc2)CC1c1ccco1 (stereo not drawn) | –
COCCOC(=O)C1=C(C)NC2=C(C(=O)C(C(=O)OC)C(C)C2)C1c1ccc(Cl)cc1 (stereo not drawn) | –
CC(=O)c1ccc(NC(=O)O[C@@H]2CO[C@H]3[C@@H]2OC[C@@H]3NC(=S)Nc2cccc(C#N)c2)cc1 | –
COc1ccc(-c2csc(/C(C#N)=C/c3ccccc3Cl)n2)cc1 | 42.0%
NC(=O)c1ccc2c(c1)C1c3ccccc3C2c2ccccc21 | –
O=C(Cc1ccccc1)Nc1ccc(N2CCCC2)cc1 | 59%
O=C(c1ccc2nc3sc4c(c3c(=O)n2c1)CCCC4)N1CCN(c2ccccc2)CC1 | 31%
CC1(C)OC(=O)C(=CNc2ccc(C(=O)O)cc2)C(=O)O1 | –
Nc1nc(COc2ccccc2Cl)nc(N2CCOCC2)n1 | –
COc1cc(C=O)ccc1OCCCCOc1ccccc1Br | –
O=C(c1cccc([N+](=O)[O-])c1)N1CCOCC1 | –
Cc1ccc(C(=O)N[C@@H]2C=C(C(=O)NCCC(N)=O)C[C@@H](O)[C@@H]2O)cc1 | –
N=C1C(c2nc3ccccc3s2)=C(O)CN1Cc1cccnc1 | –
CCOc1ccc(NC(=O)NCCc2nc3cccnc3n2Cc2ccc(C)cc2)cc1 | –
CC1=C(C(=O)Nc2ccc(C)cn2)C(c2ccc(F)cc2)C2=C(CC(C)(C)CC2=O)N1 (stereo not drawn) | –
CC(c1ccon1)N(C)C(=O)c1cc(NC(=O)c2ccccc2)cc2ncn(C3CCCC3)c12 (stereo not drawn) | –
CCOc1ccc(/C=C2\SC(N3CC(C)OC(C)C3)=NC2=O)cc1OC (stereo not drawn) | –
Cc1cc(Nc2cccc(F)c2)nc(N2CCOCC2)n1 | –
CC(=O)c1cccc(NC(=O)O[C@@H]2CO[C@H]3[C@@H]2OC[C@@H]3NC(=S)Nc2cc(C)cc(C)c2)c1 | –
COC(=O)C1C(=O)NC(SC)=C(C#N)C1c1ccc(C)cc1 (stereo not drawn) | –
CC1=Nc2cc(-c3ccc(C)cc3)nn2C(=O)C1 | –
NCCCNc1ccc(Cl)cc1[N+](=O)[O-] | –
O=C(NCCC1=CCCCC1)c1cc(=O)[nH]c2ccc(S(=O)(=O)N3CCCCC3)cc12 | –
CCCn1c(=O)[nH]c(=O)c2[nH]cnc21 | –
CCOC(=O)c1ccc(N2C(=O)C(=O)C(=C(O)c3ccc(OC)cc3)C2c2ccc(C)cc2)cc1 (stereo not drawn) | –
SMILES | ST2 IL33 inh
O=C(CCCc1ccccc1)Nc1ccccc1-c1ccccc1 | –
c1ccc2c(c1)-c1ccccc1C2N1CCNCC1 | –
O=C1c2cccnc2C(=O)N1Cc1ccc(F)cc1 | –
O=C(NC1CCCCC1)c1cccc(S(=O)(=O)N2CCOCC2)c1 | –
Oc1ccc(-c2csc(Nc3ncccn3)n2)cc1O | 44%
COc1cccc(-c2cc(C(F)(F)F)nc(NC3CCCC3)n2)c1 | –
Cc1ccccc1C1=N/C(=C\C=C\c2ccccc2)C(=O)O1 | 42%
CC/C=C\CCO[C@@H]1O[C@H](CO)[C@@H](O)[C@H](O)[C@H]1O | 31.0%
Cc1ccc(Cn2c(CCNC(=O)Nc3ccccc3Cl)nc3cccnc32)cc1 | 36%
O=C(O)CCC(=O)N1CC[C@H](c2nc3ccccc3s2)C1 | –
COc1ccc2c(C)c(C(=O)O)oc2c1 | –
Cc1ccc(-c2ccc(C=C3C(=O)OC(C)(C(C)(C)C)OC3=O)o2)cc1[N+](=O)[O-] (stereo not drawn) | –
O=C(Nc1nc(-c2ccc([N+](=O)[O-])cc2)cs1)c1cccnc1Cl | –
CC12CCC3c4ccc(O)c(Br)c4CCC3C1CCC2O (stereo not drawn) | –
O=S(=O)(NC[C@H]1O[C@@H](CO)[C@@H](O)[C@H]1N1CCOCC1)c1ccccc1 | –
CN(C)c1nc2c(c(-c3ccccc3CN3CCOCC3)n1)CCCC2 | –
CCCCOC(=O)C1=C(C)Nc2ncnn2C1c1ccccc1OC (stereo not drawn) | –
CC(=O)c1ccc(NC(=O)c2cc(CC(C)C)on2)cc1 | –
CCN(CC)c1ncnc2c1ncn2[C@@H]1O[C@H](CO)[C@@H](O)[C@H]1O | –
COc1cccc(/C=C2\N=C(SC)SC2=O)c1OCc1ccccc1 | 40%
c1cnc(Nc2nc(-c3ccncc3)cs2)nc1 | –
CCn1c2ccccc2c2nnc(SCC(=O)N3CCCc4ccccc43)nc21 | –
O=C(CSC1CC(=O)N(c2ccc(Cl)cc2)C1=O)Nc1ccc(Cl)cc1 (stereo not drawn) | –
CC(C)=CC(=O)N1CC[C@@H](c2ccc(F)cc2)[C@H](O)C1 | –
COc1cc(CN2CCCC(OCc3ccccn3)C2)cc2c1OCO2 (stereo not drawn) | –
SMILES | ST2 IL33 inh
O=C(Nc1ccccc1[N+](=O)[O-])C1C2CCCCC21 (stereo not drawn) | 39.0%
NC(=O)CCNC(=O)C1=C[C@@H](NC(=O)Cc2cccs2)[C@@H](O)[C@H](O)C1 | –
CNS(=O)(=O)c1cc(OC)ccc1OC | –
O=C(CSc1nnc(NC(=O)c2ccccc2)s1)c1ccc2c(c1)Cc1ccccc1-2 | –
CCc1ccc(N2C(=O)c3ccccc3NC2c2cccc([N+](=O)[O-])c2)cc1 (stereo not drawn) | –
COc1ccc(-n2nc3ccc(NC(=O)c4ccc(OC)c(Cl)c4)cc3n2)cc1 | 33%
COc1ccc2cc3cc(C(=O)Nc4ccc(OC)c(Cl)c4)oc3nc2c1 | 31.0%
Cc1ccccc1NC1CC(C)Nc2c(C)cccc21 (stereo not drawn) | 39%
CCN1CCN(C(=O)C2Cc3cc(S(=O)(=O)N4CCCC4)ccc3N2C(C)=O)CC1 (stereo not drawn) | –
CC1(C)CC(=O)C2=C(C1)Nc1nc(SCc3ccccc3Cl)nn1C2c1cccnc1 (stereo not drawn) | 31%!
COC(=O)[C@H](Cc1ccc(OC)cc1)NC(=O)[C@H]1CN(C(=O)c2cccnc2)CCN1S(=O)(=O)c1ccccc1 | –
Cc1ccc(-n2c(SCc3ccc(F)cc3)nc3c(c2=O)SCC3)cc1 | 31%!
Cn1c(=O)c2c(nc(NC3CCCCC3)n2Cc2cccc(Br)c2)n(C)c1=O | –
O=C(O)c1ccc(CN2C[C@H](O)C[C@H]2c2nc(-c3ccccc3)no2)cc1 | –
O=C(NCCn1cc(SCC(=O)N2CCCCCC2)c2ccccc21)c1ccc(F)cc1 | –
Cc1nnc(C)c2c(C)n(C(C)c3ccccc3)c(C)c12 (stereo not drawn) | 47%
CSc1nc2c(sc3ccccc32)c(=O)n1Cc1ccco1 | –
O=C1CSC(c2ccc(Cl)cc2)N1c1cccc(F)c1 (stereo not drawn) | –
Cc1ccc(NS(=O)(=O)c2cccc3c(S(=O)(=O)Nc4ccc(C)cc4)cccc23)cc1 | –
O=C(Nc1ccccc1-c1ccccc1)c1ccccc1 | –
CCCc1[nH]n(-c2nc3ccccc3s2)c(=O)c1C(C)=Nc1cccc(F)c1 | –
CCOc1nc(Cl)nc(N2CCCCC2C)n1 (stereo not drawn) | –
Cc1ccc(S(=O)(=O)N2CCN(c3nc(C)cc(N4CCCC4)n3)CC2)cc1 | –
O=C(NCC1OCCc2ccccc21)c1ccccc1 (stereo not drawn) | –
CCCOC1CCCN(c2ncnc3c2CCN(C(=O)C2CC2)C3)C1 (stereo not drawn) | –
O=c1cc(-c2ccc(O)cc2)oc2c(C3OCC(O)C(O)C3O)c(O)c(C3OCC(O)C(O)C3O)c(O)c12 (stereo not drawn) | –
CCn1cc(C(=O)N2CCN(C)CC2)c2cc(OC)c(OC)cc2c1=O | –
O=[N+]([O-])c1ccccc1N1CCN(S(=O)(=O)c2ccc(Cl)c(Cl)c2)CC1 | 30%
COC(=O)[C@]1(O)C[C@@H](O)[C@@H](O)[C@H](OC(=O)/C=C/c2ccc(O)c(O)c2)C1 | –

Source: PubChem BioAssay
